# Compound activity as filed in PubChem BioAssay.
# The sample as a whole holds a higher share of hits than the screen did.
# KDM5B inh: inhibitors of human KDM5B histone demethylase; Q9UGL1; KDM5B demethylase, FDH-coupled NADH fluorescence (FDH is formaldehyde dehydrogenase); Potency, µM (top dose mostly 57.7 µM), usual class: inhibitors; hit rate 2.6% among 220,000; AID 1347165; active = well fitted inhibition curve with a large enough effect; note: 0% is about no effect; nearly all actives have a fitted effect of over 70% in size
#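 Inhibition is measured as reduced NADH fluorescence generation from FDH coupling to formaldehyde release. Truncated KDM5BΔAP at 200 nM final acts on H3K4me3 peptide (12.5 µM in substrate mix) in pH 7.5 HEPES buffer with Tween-20, 30 min, room temperature.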
# * = called active by the depositor; i = inactive. Potency is the fitted concentration of half-maximal effect.
SMILES,KDM5B inh
CN(C)c1cccc(-c2cc(C(=O)NCc3cccnc3)c3c(c2)ncn3C)c1,i
Clc1ccc(Cl)c(NCc2nnc3n2CCCCC3)c1,i
C#CCN(C)C[C@@H]1C=C(C)[C@H](Cc2nnc(-c3ccc(C)cc3)o2)C[C@H]1C(C)C,i
O=C(C1CCCC1)N1CCC2(CCCN(Cc3cccc(F)c3F)C2)C1 (centres undefined),i
COc1ccc(Cn2c(C3CCN(C(=O)c4ccc(F)cc4Cl)CC3)n[nH]c2=O)cc1,i
COc1ccc(OC)c(NC(=O)C(C)OC(=O)c2ccsc2)c1 (centres undefined),i
CCOc1ccccc1NC(=O)/C=C/c1ccc2ccccc2n1,i
CCOC(=O)c1cc(NC(=O)C2CCC2)cc(C(=O)OCC)c1,i
Cc1nn(CC(=O)NCc2ccc(F)cc2F)c(=O)c2nc(-c3ccccc3)sc12,32µM*
C[S+](=O)([O-])c1cccc(-c2ncc3c(n2)OCCN(CC2CC2)C3=O)c1,i
Cn1cccc1C(=O)N1CC[C@@H]2CN(S(C)(=O)=O)[C@@H]2C1,i
CCCCOc1ccc2c(=O)c(Oc3ccccc3)c(C)oc2c1,i
COc1ccc(-c2noc(C(=O)O)c2[C@@H](C)NC(=O)c2cccn2C)cc1,40µM*
CCOc1ccc(CC(=O)N2CCC3(CC2)N=C(c2ccc(C)cc2)NO3)cc1,i
O=C1CC(c2ccccc2)N(C(=O)C2CC2)CCCN(C(=O)c2ccc3ccccc3n2)CCN1 (centres undefined),i
Cc1cc(SCC(NC(=O)c2ccccc2)C(=O)O)c2cc(Br)ccc2n1 (centres undefined),i
CCCCCC1=CCC/C1=N\NC(=O)C(N)=O,i
Cc1ccc(CNC(=O)C(C)N2CCCC(C(F)(F)F)C2)cc1 (centres undefined),i
S=C(Nc1ccccc1)N[C@H]1CO[C@H]2[C@@H]1OC[C@@H]2Nc1nccc(-c2ccco2)n1,25µM*
CCc1ccccc1NC(=O)CSc1nnc2[nH]c(=O)c(Cc3ccc(C)cc3)nn12,i
Cc1sc2ccn(Cc3ccc(F)cc3)c(=O)c2c1C(=O)NCc1cccs1,i
O=C(NCc1ccnc2[nH]ccc12)c1cncc(Br)c1,i
Cc1cccc(C)c1NC(=O)C(=O)c1c(C)[nH]c2ccccc12,i
O=C(c1ccccc1)N1CCCC(c2nn(-c3ccc(Cl)cc3)c(=O)[nH]2)C1 (centres undefined),i
COCCn1cnc2c1c(=O)n(CC(=O)Nc1cc(F)ccc1F)c(=O)n2Cc1ccccc1,i
SMILES,KDM5B inh
CC(C)C(=O)N[C@H]1[C@H](O)[C@H](O)C[C@@H]1c1ccc(N2CCOCC2)nc1,40µM*
COc1ccc(Nc2ccc3c(n2)CN(Cc2nc4ccccc4s2)C(=O)CO3)cn1,i
C#CCNC(=O)c1nc(-c2ccc(Cl)nc2)c2cnccn12,112µM*
COc1ccc2c(C)c(CC(=O)NCCc3ccc(F)cc3)c(=O)oc2c1,i
CCN(C)Cc1cccc(CNC(=O)CCc2ncc(-c3ccccc3)o2)c1,i
O=C(c1ccccc1)N1CCN(Cc2ccc(=O)n(CC3CC3)c2)CC1,i
CC1=C[C@@H](CNCc2cccnc2)[C@H](C(C)C)C[C@H]1Cc1nnc(-c2ccccc2)o1,i
COc1ccccc1C(=O)NCCC(=O)N1CCCCC1,i
C[C@H](C(=O)NCCN1CCOCC1)C1CC[C@@]2(C)Cc3sc(-c4ccccc4)nc3[C@@H](C)[C@@H]2[C@H]1O (some centres undefined),25µM*
Cc1ccccc1C(=O)N(CCCN(C)C)c1nc2ccc(F)cc2s1,i
Cc1c(CC(=O)NCc2ccc3c(c2)OCO3)c(=O)oc2cc(O)c(Cl)cc12,i
COc1cccc(-c2nc(N3CCOCC3)cc3c2CN(C)C3=O)c1,35µM*
CCn1ncc(CN2C[C@@H](CO)[C@H](c3ccncc3)C2)c1C,i
O=C(Nc1ccc(Br)cc1Cl)c1cc(-c2ccco2)on1,i
COc1cccc(N2CCN(C(=O)c3c(C)oc4ncnc(N5CCOCC5)c34)CC2)c1,i
CCCc1nc(C(=O)N2CCC3(CC2)C(=O)N(C)c2ccccc23)cs1,i
COC(=O)[C@H]1CN(C(=O)c2cccnc2)CCN1C(=O)CSC,i
CC(NC(=O)CCc1ccccc1)C(=O)N1CCN(c2ccccn2)CC1 (centres undefined),25µM*
CCn1cc(-c2nc3cc(S(=O)(=O)NC(C)C)ccc3n2C(C)C)cn1,i
COc1ccc(-c2noc(-c3cccn3CC(=O)Nc3cc(C)ccc3C)n2)cc1F,i
O=c1c2c(n(Cc3cccnc3)n1CCc1ccccc1)CN(CC1CCOC1)CC2 (centres undefined),35µM*
Cc1cccc(CC(=O)N2CCC[C@H](n3c(=O)n(Cc4ccccc4)c4cccnc43)C2)c1,i
Cc1cc(-c2cnc3n[nH]c(-c4ccccc4)c3n2)ccn1,i
Cc1ccc2c(C(=O)N3CCOCC3)cnn2c1,32µM*
N#Cc1cccc(CN2CCC[C@H]2c2nc(-c3cncnc3N)no2)c1,i
SMILES,KDM5B inh
CN(C)C(=O)CN1CCCN(Cc2nc3ccccc3o2)CC1,i
O=C(O)c1cccc(CN2CC(COc3ccccc3)C3(C2)CN(c2ccccc2)C3)c1 (centres undefined),i
Nc1ncc(C(=O)N[C@@H]2CC[C@@H](N)C2)c(-c2ccccc2)n1,22µM*
O=C(c1ccc(Cl)nc1)N1CCn2c(nn(-c3ccc(F)cc3)c2=O)C1,i
O=C(c1cc(C2CC2)nc2c1c(C1CCCN1)nn2-c1ccccc1)N1CCC(F)CC1 (centres undefined),i
Cc1nn2c(c1-c1ccccc1-c1ccccc1)N(Cc1ccc(C(=O)O)s1)CCC2,i
C/C(=N/Nc1cc(C(F)(F)F)ccc1Cl)c1cccc(Br)c1,i
COCC(=O)N[C@H]1C[C@H]2C(=O)Nc3ccccc3C(=O)N2C1,i
COc1cc(C(=O)Nc2ccccc2C(=O)NCc2cccnc2)cc(OC)c1OC,i
Cc1cc2c(-c3ccccc3)nc(-c3c(C)noc3C)cc2[nH]1,i
Cc1ccc(S(=O)(=O)C(CNC(=O)c2ccc(F)c(F)c2)c2ccco2)cc1 (centres undefined),i
Cc1cnc2c(S(=O)(=O)NC3CCCCNC3=O)cccc2c1 (centres undefined),i
CC(C)c1noc(-c2cn(C3CCN(C(=O)c4ccc(F)cc4Cl)CC3)nn2)n1,i
CC(C)NC(=O)c1cc(-c2ccc(Br)cc2)nc2ccccc12,i
CC(=O)Nc1ccc(S(=O)(=O)Nc2ccc3n(c2=O)C[C@H]2C[C@@H]3CN(Cc3cn(C)c4ccccc34)C2)cc1,i
O=C(NCc1cccc(Cl)c1)c1oc(=O)c2ccccc2c1-c1ccccc1,i
CCC(C)NC(=O)C(NC(=O)c1cccc(OC)c1)C1CCN(C(=O)c2cccc(C)c2)CC1 (centres undefined),i
CS(=O)(=O)c1ccc(CN2CCC(O)(Cn3ccnc3)CC2)cc1,i
COCc1nnc2n1CCC(NC(=O)c1ccn(C)n1)CC2 (centres undefined),i
COCC(=O)N1CCc2nc(-c3ccccc3)nc(-c3ccc(OC)cc3)c2C1,22µM*
Cc1noc(-c2ccccc2Cl)c1C(=O)NCCc1cccs1,i
Cc1ncsc1C(=O)N1CCNc2cnc(Nc3cccc(F)c3)nc2C1,i
COCC(=O)N(C1CCOCC1)C1CCN(C(=O)c2cc(F)ccc2F)CC1,i
CNC(=O)[C@@H]1C[C@H](Oc2ccccc2)CN1C(=O)c1cnccn1,i
Cc1ccc(C)c(C(=O)N2CC(C(=O)NC3CCCCC3)C3(CCOCC3)C2)c1 (centres undefined),i
